Hits are enriched below; roughly 3.2% of the tested compounds scored in any of these assays.
Cardio protect – protects H9c2 cardiomyocytes from peroxide injury. 360,000 compounds, 0.63% hits. H2O2 injury protection, ATPLite, 2 h. protection from H2O2 cell death, % at 20 µM;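 active means compounds giving at least 50% protection of heart cells from peroxide-induced death in the single-dose screen, raw or plate-pattern-corrected value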;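 further: 0% = DMSO wells with peroxide and 100% = DMSO wells without peroxide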
PfG6PD inh – PfG6PD (Plasmodium falciparum) enzyme inhibition | PfGluPho enzyme, NADPH resazurin-diaphorase fluorescence | inhibition, % at 20 µM | 350,000 compounds, 0.78% hits | AID 504690;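 active means inhibition reaching at least a set limit at 20 µM in the primary screen, cut at about 59% in these data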;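 further: 0% = DMSO wells with substrate and 100% = DMSO wells lacking glucose-6-phosphate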
CRFR2-BP ag – agonists of human CRF-binding protein/CRF-R2 receptor complex. activation, % at 13.2 µM. HEK293 CRF-R2/CRF-BP, calcium dye fluorescence (FLIPR); percent of saturating CRF peptide response. 350,000 compounds, 0.46% hits;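 active means activation of at least 50%, plus an integration ratio under a set limit after plate pattern correction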;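 further: plate controls were neutral control wells without compound for no effect and CRF at EC100 for full effect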
CRFBP-R2 block – CRF-BP/CRF-R2 complex antagonism; HEK293 CRF-R2/CRF-BP, CRF-induced calcium fluorescence; inhibition, % at 11.8 µM; 350,000 compounds, 0.59% hits; AID 588475;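 active means inhibition of the ligand-induced calcium signal above about 50% at the single tested concentration, limit read from the data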
FAS TE block – FAS thioesterase (human) inhibition; 360,000 compounds, 0.67% hits; P49327; recombinant FAS-TE, OMFH fluorogenic substrate, fluorescence endpoint; inhibition, % at 15 µM;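 active means compounds whose normalised, plate-corrected inhibition of enzyme fluorescence in the single-dose primary screen is 50% or more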;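 further: 0% = DMSO with enzyme and 100% = substrate without enzyme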
Target sequence (P49327 whole entry, looked up): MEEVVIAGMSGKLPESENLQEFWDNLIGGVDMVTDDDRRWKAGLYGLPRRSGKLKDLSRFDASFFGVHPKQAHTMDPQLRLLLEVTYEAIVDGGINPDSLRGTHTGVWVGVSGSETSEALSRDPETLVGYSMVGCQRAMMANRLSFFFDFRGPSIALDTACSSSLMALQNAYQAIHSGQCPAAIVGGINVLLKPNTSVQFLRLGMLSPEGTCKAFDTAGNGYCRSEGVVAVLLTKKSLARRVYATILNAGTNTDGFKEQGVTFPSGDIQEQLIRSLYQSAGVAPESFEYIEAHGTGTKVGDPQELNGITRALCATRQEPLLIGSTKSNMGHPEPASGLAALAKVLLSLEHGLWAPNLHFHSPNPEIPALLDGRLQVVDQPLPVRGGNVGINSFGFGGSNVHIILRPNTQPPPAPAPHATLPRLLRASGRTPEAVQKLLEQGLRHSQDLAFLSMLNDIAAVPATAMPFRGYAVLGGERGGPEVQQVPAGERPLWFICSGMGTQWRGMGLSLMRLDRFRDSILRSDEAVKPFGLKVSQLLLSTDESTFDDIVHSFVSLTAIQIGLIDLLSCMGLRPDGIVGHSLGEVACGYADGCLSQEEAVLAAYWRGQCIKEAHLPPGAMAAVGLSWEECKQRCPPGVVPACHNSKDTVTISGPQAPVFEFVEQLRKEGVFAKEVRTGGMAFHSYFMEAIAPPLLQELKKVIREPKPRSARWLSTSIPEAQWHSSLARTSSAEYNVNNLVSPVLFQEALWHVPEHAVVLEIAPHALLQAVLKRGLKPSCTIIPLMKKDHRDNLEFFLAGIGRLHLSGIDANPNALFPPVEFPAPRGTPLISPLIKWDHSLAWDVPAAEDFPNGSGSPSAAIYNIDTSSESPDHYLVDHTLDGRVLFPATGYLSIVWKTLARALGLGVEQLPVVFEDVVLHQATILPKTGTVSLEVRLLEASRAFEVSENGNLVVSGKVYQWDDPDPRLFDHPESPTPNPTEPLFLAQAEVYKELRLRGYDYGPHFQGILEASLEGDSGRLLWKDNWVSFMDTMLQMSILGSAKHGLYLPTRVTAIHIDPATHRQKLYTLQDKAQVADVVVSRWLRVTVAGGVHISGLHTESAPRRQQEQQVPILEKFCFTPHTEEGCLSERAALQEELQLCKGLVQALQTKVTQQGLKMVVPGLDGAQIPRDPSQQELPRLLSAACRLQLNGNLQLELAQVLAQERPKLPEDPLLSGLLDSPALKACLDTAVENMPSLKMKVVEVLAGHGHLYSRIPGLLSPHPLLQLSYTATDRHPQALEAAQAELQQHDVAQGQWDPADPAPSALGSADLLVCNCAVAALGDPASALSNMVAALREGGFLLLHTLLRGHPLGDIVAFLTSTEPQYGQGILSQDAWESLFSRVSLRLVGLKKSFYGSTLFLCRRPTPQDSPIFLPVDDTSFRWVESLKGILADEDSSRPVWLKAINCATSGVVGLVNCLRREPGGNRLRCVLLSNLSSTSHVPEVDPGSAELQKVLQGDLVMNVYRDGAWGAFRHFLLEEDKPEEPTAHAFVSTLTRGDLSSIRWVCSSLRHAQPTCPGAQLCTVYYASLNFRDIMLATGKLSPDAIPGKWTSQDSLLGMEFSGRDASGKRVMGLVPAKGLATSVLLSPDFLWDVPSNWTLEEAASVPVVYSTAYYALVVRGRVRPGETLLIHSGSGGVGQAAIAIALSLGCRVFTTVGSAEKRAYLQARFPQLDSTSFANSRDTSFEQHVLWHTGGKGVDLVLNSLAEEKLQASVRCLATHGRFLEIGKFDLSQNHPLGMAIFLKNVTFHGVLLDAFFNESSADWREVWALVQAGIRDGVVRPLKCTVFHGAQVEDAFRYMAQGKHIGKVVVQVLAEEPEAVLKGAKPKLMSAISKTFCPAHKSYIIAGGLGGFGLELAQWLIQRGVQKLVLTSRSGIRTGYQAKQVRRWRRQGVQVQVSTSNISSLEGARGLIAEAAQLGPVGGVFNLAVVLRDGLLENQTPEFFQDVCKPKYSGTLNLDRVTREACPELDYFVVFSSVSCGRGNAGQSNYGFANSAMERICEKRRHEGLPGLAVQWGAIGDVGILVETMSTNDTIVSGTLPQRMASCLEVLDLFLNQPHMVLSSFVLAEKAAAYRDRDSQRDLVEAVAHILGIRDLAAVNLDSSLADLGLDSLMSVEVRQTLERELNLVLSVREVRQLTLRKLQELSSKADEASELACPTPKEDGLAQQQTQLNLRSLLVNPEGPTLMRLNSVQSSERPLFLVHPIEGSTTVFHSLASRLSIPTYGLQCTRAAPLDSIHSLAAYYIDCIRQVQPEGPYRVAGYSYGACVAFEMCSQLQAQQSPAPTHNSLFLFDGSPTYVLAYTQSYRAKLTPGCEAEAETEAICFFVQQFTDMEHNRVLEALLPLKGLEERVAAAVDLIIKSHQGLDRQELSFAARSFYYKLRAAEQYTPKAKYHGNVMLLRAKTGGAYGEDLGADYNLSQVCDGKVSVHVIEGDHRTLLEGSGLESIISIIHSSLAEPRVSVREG
aDG glyco act – alpha-DG glycosylation activation; activation, % at 10 µM; 360,000 compounds, 0.22% hits; AID 624168; Pro5-aDG cells, alpha-DG glycosylation AlphaScreen (IIH6); 0% Pro5, 100% B10-LARGE cell signal;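 active means activation of at least 8% versus controls, or a plate z-score of at least 8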;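 further: Pro5 are CHO cells carrying HIG-tagged alpha-DG that lacks glycosylation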
FAS-TE conf – confirmation of human fatty acid synthase thioesterase inhibitors | inhibition, % at 15 µM | 2,300 compounds, 45% hits | recombinant FAS-TE, OMFH fluorogenic substrate, fluorescence | AID 624325 | shares compounds with FAS TE block;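 active means compounds inhibiting the enzyme by at least 50% at 15 µM in any one of the replicates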;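 further: 0% = enzyme with DMSO only and 100% = wells lacking enzyme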
* hit, by the source's call.

`O=[N+]([O-])c1ccc(Nc2nc(N/N=C\c3ccc4c(c3)OCO4)nc(N3CCCCC3)n2)cc1` gave Cardio protect 41.3, PfG6PD inh 2.6, CRFR2-BP ag 0.1, CRFBP-R2 block 11.0, FAS TE block 56.3*, aDG glyco act -1.0 and FAS-TE conf 17.6.
Cc1nccn1-c1cc(C(C)(C)C)nc2c(-c3ccccc3)cnn12 was read as Cardio protect 4.5, PfG6PD inh 2.5, CRFR2-BP ag 0.5, CRFBP-R2 block -52.1, FAS TE block 22.8 and aDG glyco act 0.1.
Screening Cc1ccc(O)c(N=Cc2cc(Cc3ccccc3)cc([N+](=O)[O-])c2O)c1 returned Cardio protect 28.4, PfG6PD inh 44.6, CRFR2-BP ag -0.9, CRFBP-R2 block 21.4, FAS TE block 10.5 and aDG glyco act 0.0.
`COC(=O)C(C)NC(=O)c1ccc(C(C)(C)C)cc1` (stereo unspecified) gave Cardio protect -6.3, PfG6PD inh 7.6, CRFR2-BP ag -4.1, CRFBP-R2 block -19.5, FAS TE block -1.3 and aDG glyco act -0.1.
Cn1cccc1/C=C1/SC(=S)N(CC(=O)O)C1=O was read as Cardio protect -1.2, PfG6PD inh -45.1, CRFR2-BP ag 5.3, CRFBP-R2 block 10.8, FAS TE block -9.0 and aDG glyco act -0.1.
`O=C1/C(=C/c2cccc(F)c2)Oc2cc(O)ccc21` gave Cardio protect -12.1, PfG6PD inh -23.4, CRFR2-BP ag 49.6, CRFBP-R2 block -8.0, FAS TE block -3.1 and aDG glyco act -0.1.
`COc1ccc(-c2cc(=O)oc3c(C)c(OCc4nn[nH]n4)ccc23)cc1` gave Cardio protect 30.2, PfG6PD inh -43.6, CRFR2-BP ag 2.2, CRFBP-R2 block -9.6, FAS TE block 61.8*, aDG glyco act -0.2 and FAS-TE conf 69.3*.
For CCOc1ccc(CCNC(=O)COC(=O)c2cc([N+](=O)[O-])ccc2N2CCOCC2)cc1OCC the results were Cardio protect -0.4, PfG6PD inh 3.5, CRFR2-BP ag -0.8, CRFBP-R2 block -0.6, FAS TE block 52.7*, aDG glyco act 0.0 and FAS-TE conf 56.6*.
`c1ccc(C2c3c(ccc4ccccc34)Oc3ncn4nc(-c5ccco5)nc4c32)cc1` (stereo unspecified) gave Cardio protect 4.6, PfG6PD inh -14.2, CRFR2-BP ag 6.6, CRFBP-R2 block -23.9, FAS TE block 77.1*, aDG glyco act 0.0 and FAS-TE conf 15.7.
CCOC(=O)c1c(NC(=O)c2ccc(N3C(=O)[C@@H]4[C@H](C3=O)[C@H]3C=C[C@@H]4C3)cc2)sc2c1CCCC2 was read as Cardio protect -0.4, PfG6PD inh 5.2, CRFR2-BP ag 1.0, CRFBP-R2 block -6.1, FAS TE block 61.9*, aDG glyco act 0.4 and FAS-TE conf 8.8.
Screening CCOC(=O)c1c(NC(=O)COC(=O)CCNS(=O)(=O)c2ccccc2)sc(C(=O)NC)c1C returned Cardio protect 7.8, PfG6PD inh -13.8, CRFR2-BP ag -5.0, CRFBP-R2 block -21.9, FAS TE block -3.8 and aDG glyco act 0.0.
COc1cccc(CC(NC(C)=O)C(=O)NC2CCN(C(=O)c3ccc(Cl)cc3)CC2)c1OC (stereo unspecified) was read as Cardio protect 1.1, PfG6PD inh 4.5, CRFR2-BP ag -2.2, CRFBP-R2 block 13.3, FAS TE block -5.1 and aDG glyco act 0.0.
COc1ccccc1NS(=O)(=O)c1cc(NC(=O)c2ccccc2C)ccc1N1CCOCC1 was read as Cardio protect 5.0, PfG6PD inh 11.3, CRFR2-BP ag 6.9, CRFBP-R2 block 9.5, FAS TE block 53.3*, aDG glyco act -0.1 and FAS-TE conf 14.9.
`CC12CCC(=O)N1C(C(=O)NCCN1C(=O)S/C(=C\c3ccc(F)cc3)C1=O)CS2` (stereo unspecified) gave Cardio protect -4.3, PfG6PD inh 11.1, CRFR2-BP ag 0.5, CRFBP-R2 block -4.8, FAS TE block 1.1 and aDG glyco act 0.1.
Screening Cc1nc2ccc([N+](=O)[O-])cc2c(=O)n1Cc1ccccc1Br returned Cardio protect -2.3, PfG6PD inh -9.9, CRFR2-BP ag -0.2, CRFBP-R2 block -3.3, FAS TE block 71.0*, aDG glyco act 0.0 and FAS-TE conf 29.2.
For CC(C)CCN1C(=O)c2ccc(C(=O)OCn3nnc4ccccc4c3=O)cc2C1=O the results were Cardio protect -4.8, PfG6PD inh 4.9, CRFR2-BP ag 0.2, CRFBP-R2 block -9.6, FAS TE block 55.0*, aDG glyco act 0.6 and FAS-TE conf 16.9.
CCCCC(=O)NC(c1ccc(N(C)C)cc1)c1ccc2cccnc2c1O (stereo unspecified) was read as Cardio protect 30.6, PfG6PD inh -30.1, CRFR2-BP ag -1.0, CRFBP-R2 block 0.9, FAS TE block 5.8 and aDG glyco act -0.5.
Screening O=C(Nc1ccc(F)cc1)N(Cc1cccs1)Cc1cc2cc3c(cc2[nH]c1=O)OCO3 returned Cardio protect 20.2, PfG6PD inh 2.9, CRFR2-BP ag 1.1, CRFBP-R2 block 37.3, FAS TE block 55.1*, aDG glyco act 0.5 and FAS-TE conf 34.1.
Screening Cc1cc(C(=O)N/N=C/c2cc([N+](=O)[O-])ccc2O)c2ccccc2n1 returned Cardio protect 56.1*, PfG6PD inh 4.0, CRFR2-BP ag -0.1, CRFBP-R2 block -9.7, FAS TE block 76.9*, aDG glyco act -0.3 and FAS-TE conf 96.8*.
C[C@@]12C(=O)Nc3ccc(Cl)cc3C(=O)N1[C@H]1c3cc(Cl)ccc3OC[C@@H]1[C@@H]2c1ccccc1 was read as Cardio protect -2.2, PfG6PD inh -4.3, CRFR2-BP ag 4.0, CRFBP-R2 block -0.1, FAS TE block 77.4*, aDG glyco act 0.0 and FAS-TE conf 24.2.
For CCOc1ccc(S(=O)(=O)N2CCC(C(=O)Nc3ccc(C)c(S(=O)(=O)N4CCOCC4)c3)CC2)cc1 the results were Cardio protect -4.6, PfG6PD inh 3.1, CRFR2-BP ag -0.2, CRFBP-R2 block -4.1, FAS TE block 51.7*, aDG glyco act 0.0 and FAS-TE conf 28.9.
Screening CCCSc1nc2c([nH]1)c(=O)n(C)c(=S)n2C returned Cardio protect 2.8, PfG6PD inh 21.0, CRFR2-BP ag 2.5, CRFBP-R2 block -6.8, FAS TE block -5.1 and aDG glyco act 0.0.
CC1(c2ccccc2)NC(=O)N(CC(=O)N2CCN(S(=O)(=O)c3cccc(C(F)(F)F)c3)CC2)C1=O (stereo unspecified) was read as Cardio protect -4.2, PfG6PD inh 4.4, CRFR2-BP ag -2.1, CRFBP-R2 block 7.3, FAS TE block -0.2 and aDG glyco act -0.3.

From PubChem
